PfHsp90 yeast 2 = inhibits growth of yeast expressing Plasmodium falciparum Hsp90; S. cerevisiae expressing PfHsp90, BacTiter-Glo ATP, 48 h; yeast lacking PDR1 and PDR3 efflux regulators; inhibition, % at 9.4 µM; 310,000 tested, 0.32% active; AID 504621;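 active = every replicate shows inhibition above about 80%, whatever the replicate mean, limit read from the data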;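 also: 0% = DMSO neutral controls and 100% = 20 µM radicicol positive controls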
tim10-1 inh = inhibits growth of tim10-1 mutant yeast. S. cerevisiae tim10-1 ts strain growth, BacTiter-Glo, 24 h. inhibition, % at 20 µM. 330,000 tested, 2.2% active;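 active = inhibition of at least 40%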;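 also: mutant grown at 25 °C; 0% = DMSO wells with yeast and 100% = wells holding no yeast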
NALP3 yeast inh = inhibitors of NALP3 inflammasome in yeast; 330,000 tested, 0.39% active; inhibition, % at 10 µM; Yeast reconstituted NLRP3/ASC/caspase-1, beta-gal luminescence, 24 h;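 active = inhibition of 50% or more; inactive = inhibition below 50%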;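 also: plate controls were induced DMSO wells for no effect and uninduced yeast grown without galactose for full effect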
SKKanGAS inh = blocks kanamycin growth of S. pyogenes SKKanGAS strain | BacTiter-Glo, 6 h | inhibition, % at 7.5 µM | 300,000 tested, 1.3% active;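 active = mean replicate score, as percent of positive control median, at least 50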;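 also: strain carries kanamycin resistance gene driven by streptokinase promoter and grows in 40 µg/ml kanamycin; loss of luminescence reflects streptokinase promoter inhibition or plain growth inhibition; 0% = median of DMSO wells and 100% = positive control at its reference dose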
TIM10 inh = growth inhibitors of TIM10 yeast strain; S. cerevisiae TIM10 strain growth, BacTiter-Glo luminescence, 24 h; inhibition, % at 10 µM; 330,000 tested, 1.4% active;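 active = inhibition of 40% or more at the single tested concentration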;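 also: wild-type TIM10 isogenic control strain grown at permissive 25 °C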
tim23-1 inh = growth inhibitors of tim23-1 mutant yeast; S. cerevisiae tim23-1 growth, BacTiter-Glo luminescence, 24 h; inhibition, % at 20 µM; 330,000 tested, 1.3% active; AID 463212;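 active = growth inhibition of the mutant yeast at or above 50%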;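 also: temperature-sensitive mutant grown at 25 °C; plate controls were DMSO-treated mutant yeast for no effect and medium wells lacking yeast for full effect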
* marks the source's active call; other numbers are inactive results; / = no result given. A selection: hits, their analogues and other compounds. The true share with any hit is near 4.5%.

SMILES	PfHsp90 yeast 2	tim10-1 inh	NALP3 yeast inh	SKKanGAS inh	TIM10 inh	tim23-1 inh
COc1ccc(OC)c(-c2cc(C(F)(F)F)c3c(n2)sc2c(O)cc(=O)[nH]c23)c1	-30.9	16.5	18.9	81.5*	0.3	17.0
Cc1ccc(C2C(C(=O)c3cc4ccccc4o3)=C(O)C(=O)N2c2cc(C)on2)cc1 (stereo not given)	8.9	-5.1	-8.3	58.7*	3.1	6.0
CCOc1ccc(/C=C/c2c([N+](=O)[O-])c(=O)n(C)c(=O)n2C)cc1	-11.3	27.8	33.5	1.9	-10.6	20.9
COc1cc(O)c(C(C)=O)c(CC(=O)O)c1	-15.6	-21.3	17.5	-0.9	-5.2	2.4
O=C1C2C(c3ccccc3)CC=CC2[C@H](c2ccoc2)N1Cc1ccccc1 (stereo not given in full)	-12.9	33.7	14.3	12.7	12.0	7.8
CC(C)CNS(=O)(=O)c1ccc(CCC(=O)NC2CCCCC2)cc1	1.6	10.5	19.5	-3.5	-8.1	10.3
COc1ccc(S(=O)(=O)NC2CC2)cc1Cl	-16.4	4.6	13.3	-0.5	-2.5	15.1
CC(C)C(=O)NC(c1ccc(Cl)cc1Cl)c1ccc2cccnc2c1O (stereo not given)	112.6*	-36.1	19.8	81.4*	-2.8	44.7
O=[N+]([O-])c1cc([N+](=O)[O-])c2oc(-c3ccccc3)c(Br)c2c1O	-17.4	/	/	69.0*	/	/
Cc1cccc(C(=O)OCC(=O)Nc2ccccc2C(=O)NC2CC2)c1	-15.6	5.6	23.9	/	-3.8	0.6
CCOC(=O)C1CCN(CCCSc2ccc(C)cc2)CC1	-3.3	/	/	-4.6	/	/
CCC(=O)Nc1ccc(C(=O)c2ccccc2)cc1	1.4	23.3	20.2	-3.7	16.8	20.1
Cc1cc(C)c(S(=O)(=O)NCC23C=CC(O2)C2C(=O)N(c4ccccc4)C(=O)C23)c(C)c1 (stereo not given)	103.9*	31.3	8.5	-5.7	25.5	21.9
CC(=O)NC(c1ccc(Cl)cc1)c1ccc2cccnc2c1O (stereo not given)	113.9*	/	/	/	/	/
COc1cc(/C=C/c2cc(C(=O)O)c3ccccc3n2)cc(OC)c1O	16.1	20.7	14.1	9.0	25.4	24.7
O=C(Nc1cccc(C(F)(F)F)c1)Oc1ccc(Cl)c2cccnc12	124.3*	/	/	99.3*	/	/
CN(C)c1ccc(/C=C/c2ccc3ccccc3n2)cc1	44.2	/	/	75.2*	/	/
O=C(CCCNC(=O)c1ccc(Cl)cc1)OCc1cccc(Br)c1	113.4*	-10.1	25.3	-22.6	-17.4	20.3
O=C1/C(=C/c2ccccn2)SC(=S)N1Nc1ncc(C(F)(F)F)cc1Cl	3.1	/	/	/	/	/
CCc1nnc(NC(=O)c2cccc(C(=O)Nc3nnc(CC)s3)n2)s1	65.4	/	/	99.0*	/	/
O=C1/C(=C\c2ccc(Cl)c(Cl)c2)CN(C(=O)CCN2CCOCC2)C/C1=C/c1ccc(Cl)c(Cl)c1	107.3*	/	/	/	/	/
CCOc1ccc(/C=C2/Sc3ccc(C(=O)N4CCN(C(=O)c5ccco5)CC4)cc3N(C)C2=O)cc1OC	/	10.2	13.2	66.6*	11.8	15.2
CC(C)c1ccc(O)c(NC(=S)NC(=O)c2cccnc2)c1	-16.2	-1.3	25.2	-9.9	17.0	15.0
CCOc1ccc2ncc(S(=O)(=O)c3ccccc3)c(N3CCN(c4ccc(OC)cc4)CC3)c2c1	7.7	2.1	24.5	14.9	15.6	-6.7
CCCC[n+]1ccn(C2=C([O-])c3ccccc3C(=O)/C2=N\S(=O)(=O)c2ccc(Cl)cc2)c1	8.7	20.0	25.9	61.0*	13.7	8.2
SMILES	PfHsp90 yeast 2	tim10-1 inh	NALP3 yeast inh	SKKanGAS inh	TIM10 inh	tim23-1 inh
CCCSc1cc(N2CCCC2)nc(-c2ccccc2)n1	5.9	0.6	9.4	51.9*	3.1	-4.6
CCCCNC(=O)c1c(O)c2cccc3c2n(c1=O)CCC3	-13.5	-22.5	3.5	16.7	-6.5	-11.1
CCN(CC)CCNCc1cc(Cl)c(OCC(=O)Nc2ccccc2)c(OC)c1	34.0	-9.4	4.8	-4.3	-14.6	-1.4
CCOc1ccc(NC(=O)c2cc3cc4ccc(C)cc4nc3o2)cc1	/	9.3	3.1	-14.8	-0.8	2.6
O=[N+]([O-])c1ccccc1NCCNc1ncc(C(F)(F)F)cc1Cl	2.6	18.2	18.2	52.2*	7.1	-0.7
Cc1cccc(/C=N\NC(=O)c2ccc(Cl)cc2)c1O	-0.6	-8.3	15.2	93.3*	1.5	-2.8
